According to PubChem BioAssay AID1159580 (chemical genetic matrix, 2015):
Values joined by “and” are separate entries in the source; they are usually repeats but may differ in a detail not shown here. Identical values can stand only once. Out of some 5,500 compounds screened, about 2,000 (36%) were called active. Inconclusive results (about 18%) are left out. No stated cut-off is given here; in the data, active means normalized growth mostly below about 0.91 (no sharp cut-off); inconclusive means no clear call, values can overlap the other calls; inactive means mostly above about 0.92. Some of the results follow.

Experiment: chemical genetic growth profiling, strain panel (AID 1159580);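 further: tested at 20 µM; growth read once vehicle control cultures reached saturation at 30 °C; 1 = growth at the plate median or of vehicle wells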
Settings: S. cerevisiae deletion strains, growth OD

Measured: normalized growth

COc1ccc(OC)c(C(O)CNC(=O)CN)c1 (stereo not given)
inactive: locus YAL021C, strain ccr4, stronger effect = lower value 0.984 | locus YAL026C, strain drs2, stronger effect = lower value 1 | locus YAL030W, strain snc1, stronger effect = lower value 1.01 | locus YBL061C, strain skt5, stronger effect = lower value 1.01 | locus YBR009C, strain hhf1, stronger effect = lower value 1 | locus YBR021W, strain FUR4, stronger effect = lower value 1.02 | locus YBR023C, strain chs3, stronger effect = lower value 1 | locus YBR171W, strain sec66, stronger effect = lower value 1.02 | locus YBR229C, strain ROT2, stronger effect = lower value 0.961 | locus YBR231C, strain swc5, stronger effect = lower value 1 | locus YBR279W, strain paf1, stronger effect = lower value 1.01 | locus YCL011C, strain gbp2, stronger effect = lower value 1.01 | locus YCL016C, strain dcc1, stronger effect = lower value 1.01 | locus YCL029C, strain bik1, stronger effect = lower value 0.987 | locus YCL061C, strain MRC1, stronger effect = lower value 1.01 | locus YCL069W, strain vba3, stronger effect = lower value 1.01 | locus YCR088W, strain abp1, stronger effect = lower value 0.996 | locus YDL005C, strain med2, stronger effect = lower value 1 | locus YDL035C, strain GPR1, stronger effect = lower value 0.986 | locus YDL040C, strain nat1, stronger effect = lower value 0.997 | locus YDL074C, strain BRE1, stronger effect = lower value 0.962 | locus YDL101C, strain DUN1, stronger effect = lower value 0.987 | locus YDL134C, strain PPH21, stronger effect = lower value 1 | locus YDL185W, strain tfp1, stronger effect = lower value 0.979 | locus YDL192W, strain arf1, stronger effect = lower value 0.964 | locus YDR001C, strain nth1, stronger effect = lower value 0.997 | locus YDR069C, strain doa4, stronger effect = lower value 1 | locus YDR101C, strain arx1, stronger effect = lower value 0.98 | locus YDR137W, strain rgp1, stronger effect = lower value 1.01 | locus YDR150W, strain NUM1, stronger effect = lower value 0.993 | locus YDR159W, strain sac3, stronger effect = lower value 0.989 | locus YDR162C, strain NBP2, stronger effect = lower value 0.983 | locus YDR195W, strain ref2 0.977 | locus YDR297W, strain sur2, stronger effect = lower value 1 | locus YDR318W, strain mcm21, stronger effect = lower value 0.982 | locus YDR334W, strain swr1, stronger effect = lower value 1.01 | locus YDR335W, strain msn5, stronger effect = lower value 1 | locus YDR388W, stronger effect = lower value 0.983 | locus YDR392W, strain spt3, stronger effect = lower value 1.02 | locus YDR502C, strain sam2, stronger effect = lower value 0.981 | locus YEL003W, strain gim4, stronger effect = lower value 0.998 | locus YEL037C, strain rad23, stronger effect = lower value 1 | locus YEL061C, strain CIN8 (second series), stronger effect = lower value 1.01 | locus YEL061C, strain CIN8, stronger effect = lower value 0.979 | locus YER015W, strain faa2, stronger effect = lower value 1.02 | locus YER016W, strain bim1, stronger effect = lower value 1 | locus YER110C, stronger effect = lower value 0.973 | locus YER111C, strain swi4, stronger effect = lower value 1.01 | locus YER155C, strain BEM2 (second series), stronger effect = lower value 1.01 | locus YER155C, strain BEM2, stronger effect = lower value 1 | locus YER167W, strain BCK2, stronger effect = lower value 1.01 | locus YFR010W, strain ubp6, stronger effect = lower value 1.01 | locus YGL078C, strain dbp3, stronger effect = lower value 0.974 | locus YGL086W, strain mad1, stronger effect = lower value 0.979 | locus YGL167C, strain pmr1, stronger effect = lower value 0.995 | locus YGL173C, strain kem1, stronger effect = lower value 0.995 | locus YGL227W, strain vid30, stronger effect = lower value 1 | locus YGL240W, strain doc1, stronger effect = lower value 1.02 | locus YGL248W, strain PDE1, stronger effect = lower value 0.967 | locus YGL253W, strain hxk2, stronger effect = lower value 1.02 | locus YGR135W, strain pre9, stronger effect = lower value 0.999 | locus YGR229C, strain SMI1, stronger effect = lower value 0.99 | locus YGR252W, strain gcn5, stronger effect = lower value 0.956 | locus YHR013C, strain ard1, stronger effect = lower value 1.01 | locus YHR027C, strain rpn1, stronger effect = lower value 0.999 | locus YHR030C, strain SLT2, stronger effect = lower value 1 | locus YHR079C, strain IRE1 (second series), stronger effect = lower value 0.991 | locus YHR079C, strain IRE1, stronger effect = lower value 1.01 | locus YHR094C, strain hxt1, stronger effect = lower value 0.978 | locus YHR129C, strain ARP1, stronger effect = lower value 0.996 | locus YHR142W, strain chs7, stronger effect = lower value 0.997 | locus YIL066C, strain RNR3, stronger effect = lower value 0.969 | locus YIL073C, strain SPO22, stronger effect = lower value 0.985 | locus YIL125W, strain kgd1, stronger effect = lower value 0.975 | locus YIR030C, strain dcg1, stronger effect = lower value 0.986 | locus YJL092W, strain hpr5, stronger effect = lower value 1.01 | locus YJL095W, strain BCK1 (second series), stronger effect = lower value 1 | locus YJL095W, strain BCK1, stronger effect = lower value 0.975 and 1.03 | locus YJL115W, strain asf1, stronger effect = lower value 1 | locus YJL129C, strain trk1, stronger effect = lower value 0.999 | locus YJL134W, strain LCB3, stronger effect = lower value 0.991 | locus YJL154C, strain vps35, stronger effect = lower value 0.992 | locus YJL164C, strain tpk1, stronger effect = lower value 1 | locus YJL166W, strain qcr8, stronger effect = lower value 1 | locus YJL168C, strain set2, stronger effect = lower value 0.976 | locus YJL187C, strain SWE1 (second series), stronger effect = lower value 0.958 | locus YJL187C, strain SWE1, stronger effect = lower value 1 | locus YJR043C, strain POL32, stronger effect = lower value 0.944 | locus YJR066W, strain TOR1, stronger effect = lower value 1 | locus YJR075W, strain HOC1, stronger effect = lower value 0.993
